Compound activity as filed in PubChem.
An excerpt weighted towards active compounds, which were near 17% of everything screened.
ATXN2 expr inh: ATXN2 expression inhibition; HEK-293 ATXN2-luciferase reporter, luminescence, 24 h; Potency, µM (doses to about 57 µM), for the others: at the top dose activity change, negative = inhibition, usual class: inhibitors; 360,000 compounds, 0.72% hits; AID 1745845; also: % is scaled to controls: 0 for no effect and ±100 for the full control effect; nearly all actives have a fitted effect of over 55% in size
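ATXN2-luciferase reporter cells (luciferase flanked by upstream and downstream ATXN2 gene portions) were treated 24 h at 37 °C with compounds at up to 57 uM. SteadyGlo luminescence gave expression; GF-AFC fluorescence gave viability.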
DT40 TDP1 no CPT: qHTS for Inhibitors of human tyrosyl-DNA phosphodiesterase 1 (TDP1): qHTS in cells in absence of CPT | DT40 Tdp1-/- hTDP1 cells, no CPT, ATP luminescence, 48 h | Potency, µM (highest dose often 46.2 µM), for inactives: at the highest dose activity change, negative = growth inhibition, hits mostly inhibitors | 420,000 compounds, 15% hits | AID 686978, 2013; also: % is scaled to controls: 0 for no effect and ±100 for the full control effect; nearly all actives have a fitted effect of over 55% in size
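Chicken DT40 Tdp1-/- cells complemented with human TDP1, screened without camptothecin (DMSO vehicle only), 400 cells/well. Compounds pin-transferred, cells incubated at 37 °C for at least 48 hr. Growth read as ATP-dependent luminescence (CellTiter-Glo, 30 min at RT).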
DT40 TDP1 CPT: growth inhibition of DT40 Tdp1-/-;hTDP1 cells with camptothecin (screen for TDP1 inhibitors); chicken DT40 Tdp1-/-;hTDP1 cells + 20 nM CPT, ATP luminescence, 48 h; AID 686979; 420,000 compounds, 12% hits; Potency, µM (highest dose often 46.2 µM), for inactives: at the top dose activity change, negative = growth inhibition, most hits filed as inhibitors; also: % is scaled to controls: 0 for no effect and ±100 for the full control effect; nearly all actives have a fitted effect of over 55% in size
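Cell growth measured by CellTiter-Glo luminescence after a minimum 48 h, 37 C compound exposure with 20 nM CPT in Tdp1-knockout DT40 cells stably expressing hTDP1, seeded 400/well; qHTS titration format.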
TGFb SMAD3 inh: blocks TGF-b signaling. 410,000 compounds, 1.2% hits. Potency, µM (highest dose often 46.1 µM), without a hit: at the top dose activity, negative = inhibition, most hits filed as inhibitors. HepG2 CAGA-GFP TGF-b/SMAD3 reporter, GFP fluorescence, 18 h; TGF-beta stimulated, 500 pg/mL final; also: % is scaled to controls: 0 for no effect and ±100 for the full control effect; nearly all actives have a fitted effect of over 65% in size
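HEPG2 CAGA-GFP reporter cells (1000/well, DMEM with 1% FBS) received compounds, then recombinant TGF-beta at 500 pg/mL final for 18 hours at 37 degrees C. Per-cell GFP summed per well was normalised to unstimulated and stimulated DMSO controls before curve fitting.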
ATXN viability: viability counter-screen for ATXN expression inhibitors. 400,000 compounds, 0.49% hits. Potency, µM (highest dose often 56.7 µM), hits mostly cytotoxic. S2 cells (HEK-293 line with an ATXN2-luciferase reporter) viability, CellTiter-Fluor protease fluorescence, 24 h. AID 651635; also: nearly all actives have a fitted effect of over 40% in size
HepG2 viability: kills HepG2 cells in TGF-b inhibitor counter-screen; HepG2 CAGA-GFP viability, ATP luminescence, 18 h; Potency, µM (top dose mostly 46.1 µM), without a hit: at the top dose activity change, negative = cytotoxicity, most hits filed as cytotoxic; 410,000 compounds, 0.76% hits; AID 588856
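CellTiter-Glo luminescence gave cytotoxicity after 18 hours at 37 degrees C. The cells were HepG2 CAGA-GFP in 1% FBS DMEM, stimulated with 500 pg/mL TGF-beta after compound addition. %Activity was normalised to no-cell wells (complete cell-killing) and DMSO (no toxicity), and curves were fitted and classified.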
* hit, by the source's call; i = inactive; ? = inconclusive; . = no result given; ! = not confirmed by another sample; [ ] = dose if it differs, or a comment. Calls follow the shape of the dose curve; as a rule, active = well fitted curve in the direction sought with a large enough effect; inconclusive = small, poorly fitted or top-dose-only effect, or another doubt; inactive = no such curve, though single readings can be large; an effect the other way counts as inactive or inconclusive. Potency is read from the fitted curve at half-maximal effect.

SMILES	ATXN2 expr inh	DT40 TDP1 no CPT	DT40 TDP1 CPT	TGFb SMAD3 inh	ATXN viability	HepG2 viability
CCN1C(=O)[C@H]2[C@@H](c3ccc(C(F)(F)F)cc3)N[C@]3(CCCN(Cc4ccco4)C3=O)[C@H]2C1=O	-10.0%	16.4µM*	23.1µM*	-16.4%	i	-23.1%
COc1ccc(/C=C(/NC(=O)c2ccccc2)C(=O)N/N=C/c2cccs2)cc1OC	8.8%	-2.9%	-1.9%	-3.9%	i	-6.2%
COc1ccc(NC(=O)C(Cc2ccccc2)NS(=O)(=O)c2ccc3c(c2)CCN3C(C)=O)cc1 (centres undefined)	-24.1%	?	-28.6%	-32.0%	i	-3.7%
Cc1cc2cc(CCNC(=O)c3cccc([N+](=O)[O-])c3)c(=O)[nH]c2cc1C	-15.9%	16.4µM*	?	-1.7%	i	6.1%
CCCOc1ccccc1-c1nc(SCC(=O)c2ccccc2)n[nH]1	-1.2%	18.4µM*	16.4µM*	-12.4%	i	-13.8%
O=C(Nc1nc2c(s1)CCCC2)c1ccc2ncsc2c1	-31.5%	?	16.4µM*	-18.1%	?	-26.0%
COc1ccc(CN(C)C(=O)Cn2cnc3c(SC)nc(N)nc32)cc1OC	-16.1%	20.6µM*	14.6µM*	2.3%	i	3.4%
CC[n+]1ccccc1/C=C1\Sc2ccc(C)cc2N1C	3.98µM*	0.326µM*	0.461µM*	?	?	-64.3%
Cc1ncc(CO)c2c1Oc1nc(-c3ccc(F)cc3)nc(SCC(=O)N3CCCCC3)c1C2	4.7%	9.2µM*	16.4µM*	-2.3%	i	-3.5%
NC(=O)NO	7.69µM*!	-2.2%	4.0%	-6.6%	i	-1.8%
c1ccc(-c2ccc(N3CCCC4(CCNCC4)C3)cc2)cc1	.	2.59µM*	5.8µM*	.	.	.
Clc1ccc(/C=N/Nc2ncnc3ccccc23)cc1Cl	15.4%	20.6µM*	20.6µM*	?	i	-33.2%
Cc1cccn2c(=O)c(C=O)c(N3CCCCC3)nc12	-2.2%[11.3 µM]	-23.2%	-0.5%	0.4%	.	-7.5%
Cc1cccc(C(=O)Nc2sc3c(c2C(=O)NC(C)C)CCCC3)c1	-6.8%	14.6µM*	?	-10.0%	?	-8.7%
O=C(CN1CCOCC1)Nc1ccc(Cl)c(Cl)c1	5.4%	-5.9%	-5.1%	7.9%	i	-0.3%
COc1cccc(CNC(=O)c2ccc3nc(-c4ccc(F)cc4)c(-c4ccc(F)cc4)nc3c2)c1	-1.9%	13µM*	20.6µM*	-1.3%	i	-16.7%
COc1ccc(-c2noc(CN(C(=O)COc3cc(C)c(Br)c(C)c3)C(C)C)n2)cc1	-38.7%	23.1µM*	18.4µM*	?	?	-32.0%
O=C(c1cc(COc2ccc(F)cc2F)on1)N1CC2C[C@@H]3CC1C[C@H](C2)C3	15.9%	2.59µM*	6.51µM*	?	i	-0.8%
Cc1cnc(Nc2ccc(CN3CCOCC3)cc2)nc1Nc1cccc(S(=O)(=O)NC(C)(C)C)c1	-9.3%	.	.	.	.	.
Cc1cccc(C(=O)OCC(=O)NC23CC4CC(CC(C4)C2)C3)c1O	72.9%	18.4µM*	9.2µM*	-5.3%	i	-16.7%
Cc1ccccc1C(=O)N1CCC(C(=O)OCc2ccccn2)CC1	-6.4%	-15.5%	-3.1%	0.8%	i	-2.1%
COC(=O)c1ccc2c(=O)n(CCN3CCOCC3)c(SCC(=O)NCc3ccccc3)nc2c1	-6.5%	-29.5%	3.4%	1.1%	i	-10.9%
CS(=O)(=O)N(CC(=O)NCCSCc1ccccc1)c1cc(C(F)(F)F)ccc1Cl	-11.9%	14.6µM*	20.6µM*	?	i	-4.8%
CCN1CCN(c2cc(C)c3cc(NC(=O)c4cccc(Cl)c4)ccc3n2)CC1	.	6.51µM*	14.6µM*	?	.	-77.6%
C(CCc1nn[nH]n1)CCC1CCCCC1	1.1%	12.2%	6.8%	24.1%	i	1.6%
SMILES	ATXN2 expr inh	DT40 TDP1 no CPT	DT40 TDP1 CPT	TGFb SMAD3 inh	ATXN viability	HepG2 viability
Cc1cccc(-c2cc(C(=O)NCc3ccccn3)c3ccccc3n2)c1	31.6%	13µM*	16.4µM*	-1.3%	?	3.4%
CCOC(=O)c1nnn(-c2nonc2N)c1CS(=O)(=O)c1ccccc1	?	-5.4%	0.1%	-8.7%	i	-32.1%
COc1cccc(NC(=O)c2ccc3nc(C)c(N(C)Cc4ccc(NC(C)=O)cc4)n3c2)c1	0.1%	-29.2%	?	6.8%	i	1.3%
NC(=O)CCN(C(=O)c1cccc(S(=O)(=O)N2CCc3ccccc32)c1)c1ccccc1	-4.8%	?	?	1.0%	i	-5.5%
COC(=O)c1ccc(/C=N/NC(=O)c2ccccc2Cl)cc1	7.9%	?	?	-17.5%	i	-32.2%
COc1ccc(OC)c(NC(=O)CSC2=Nc3ccccc3C3=NC(CC(=O)NCc4ccco4)C(=O)N23)c1 (centres undefined)	.	?	?	?	.	-3.1%
O=C(CCC(=O)c1ccc(Cl)cc1)OCc1nc2ccsc2c(=O)[nH]1	5.6%	-2.5%	-17.1%	16.4%	i	9.8%
CCCCN=c1scc(-c2ccc3c(c2)NC(=O)CO3)n1N=C1CCCC1	?	23.1µM*	13µM*	?	i	-25.1%
CCN1C(=O)[C@H]2[C@@H](c3ccc(-c4cc(C(C)=O)cs4)cc3)N3CCCC[C@@]3(C(=O)OC)[C@H]2C1=O	3.2%	18.4µM*	?	?	i	2.1%
CCc1ccc(CNC(=O)c2nn(C)c3c2CS(=O)(=O)c2ccccc2-3)cc1	-1.5%	?	?	-19.0%	i	-2.0%
COc1ccc2c(c1)OC[C@H]1[C@H]2N2C(=O)c3cc(C)ccc3NC(=O)[C@@]2(C)[C@H]1c1ccccc1	-1.1%	?	16.4µM*	10.0%	i	-23.1%
COc1ccccc1C(=O)NC(=O)COC(=O)C1CCC1	1.1%	0.4%	8.8%	-2.1%	?	7.0%
O=c1c2ccccc2nc2n1CCC2O (centres undefined)	-5.9%	0.3%	-0.2%	4.0%	i	-8.6%
Brc1ccc2c(c1)C(c1cccnc1)=NNC(c1cccs1)=N2	-14.8%	?	?	-8.4%	i	11.6%
CCN(CC(=O)Nc1ccccc1C(F)(F)F)C(=O)CCc1nc2sc3c(c2c(=O)[nH]1)CCCC3	7.1%	16.4µM*	?	0.7%	i	-1.0%
